# Data: PubChem BioAssay (NCI)
# The panel holds about 79,000 compounds, 15% with a hit somewhere; the sample as a whole holds those more often. Values without a mark were called inactive. Activity calls are given as the source filed them. Cut-off read from the data, not from the text of the source: active = growth inhibition above about 70%; inactive = the rest.
# Tests used:
# [1] = NCI Yeast Anticancer Drug Screen. Data for the rad52 strain (AID 147);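 note: 0% = growth of vehicle-treated control cultures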; settings: S. cerevisiae rad52 mutant growth inhibition, active compounds read high
# How it was run: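 Screen used a yeast mutant impaired in DNA repair. After compound exposure, growth was measured. Values reflect inhibition compared with vehicle-treated cells.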
# [2] = NCI Yeast Anticancer Drug Screen. Data for the wt1 strain (AID 149);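 note: 0% = growth of vehicle-treated wt1 cultures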; settings: S. cerevisiae wt1 strain (SPY 50644) growth inhibition, active compounds read high
# How it was run: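 Growth inhibition read against vehicle controls after compound exposure of the wt1 yeast strain.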
# [3] = NCI Yeast Anticancer Drug Screen. Data for the rad50EPP+ strain (AID 151);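 note: 0% = growth of vehicle-treated control cultures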; settings: S. cerevisiae rad50 mutant strain, active compounds read high
# How it was run: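 Exposing the rad50EPP+ strain to each compound, growth was compared with vehicle-only cultures to give inhibition.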
# [4] = NCI Yeast Anticancer Drug Screen. Data for the rad50 strain (AID 155);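 note: 0% = growth of vehicle-only cultures of the same strain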; settings: S. cerevisiae rad50 strain growth inhibition, active compounds read high
# How it was run: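 Readout: growth inhibition relative to vehicle-treated cultures. Compound exposure was carried out in a genetically defined yeast strain deficient in DNA damage repair.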
# [5] = NCI Yeast Anticancer Drug Screen. Data for the mec2-1 strain (AID 157); settings: S. cerevisiae mec2-1 strain, active compounds read high
# How it was run: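 Readout is yeast growth inhibition, normalised to vehicle-treated controls, in the mec2-1 strain exposed to compound.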
# [6] = NCI Yeast Anticancer Drug Screen. Data for the rad14 strain (AID 159);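 note: 0% = growth of vehicle-treated control cultures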; settings: S. cerevisiae rad14 strain growth inhibition, active compounds read high
# How it was run: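 Growth inhibition vs vehicle controls; genetically altered yeast strain (DNA damage repair defect) treated with test compounds.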
# [7] = NCI Yeast Anticancer Drug Screen. Data for the sgs1 mgt1 strain (AID 161);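 note: 0% = growth of cultures given vehicle only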; settings: S. cerevisiae sgs1 mgt1 strain, active compounds read high
# How it was run: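 Yeast cells carrying a defined DNA-repair defect were exposed to test compounds. Growth inhibition was measured relative to vehicle-treated controls.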
# [8] = NCI Yeast Anticancer Drug Screen. Data for the CLN2oe strain (AID 163);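 note: 0% = growth of vehicle-only control cultures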; settings: S. cerevisiae CLN2oe strain, active compounds read high
# How it was run: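 Values reflect how much compound exposure reduced yeast growth, referenced to vehicle-exposed cells. Assay organism is a strain with a defined genetic change affecting cell-cycle control.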
# [9] = NCI Yeast Anticancer Drug Screen. Data for the cln2 rad14 strain (AID 165);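 note: 0% = growth equal to vehicle treated cultures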; settings: S. cerevisiae cln2 rad14 strain, active compounds read high
# How it was run: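 Relative to vehicle controls, growth inhibition of compound-treated cln2 rad14 yeast was recorded.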
# [10] = NCI Yeast Anticancer Drug Screen. Data for the bub3 strain (AID 167); settings: S. cerevisiae bub3 mutant strain, active compounds read high
# How it was run: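 Readout: yeast growth inhibition, expressed relative to vehicle-only wells. The test organism is a mutant strain from a panel with lesions in DNA repair or checkpoint genes.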
# [11] = NCI Yeast Anticancer Drug Screen. Data for the wt2 strain (AID 169);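 note: 0% = growth of vehicle-treated yeast cultures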; settings: S. cerevisiae wt2 strain growth inhibition, active compounds read high
# How it was run: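 Values express reduction in yeast growth under compound treatment, referenced to vehicle-treated cells.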
# [12] = NCI Yeast Anticancer Drug Screen. Data for the mlh1 strain (AID 171);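 note: 0% = growth of vehicle-treated control cultures of the same strain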; settings: S. cerevisiae mlh1 strain growth inhibition, active compounds read high
# How it was run: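 Steps: expose the defined-mutant yeast strain to compound; expose a parallel culture to vehicle; measure growth; express compound effect as inhibition relative to the vehicle culture.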
# [13] = NCI Yeast Anticancer Drug Screen. Data for the mlh1 rad18 strain (AID 175); settings: S. cerevisiae mlh1 rad18 strain growth inhibition, active compounds read high
# How it was run: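 Test agents were incubated with a yeast strain of defined genotype (DNA damage repair defect). Inhibition of growth was derived by comparison with vehicle-exposed cultures.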
# [14] = NCI Yeast Anticancer Drug Screen. Data for the rad18 strain (AID 177); settings: S. cerevisiae rad18 mutant growth inhibition, active compounds read high
# How it was run: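 A genetically defined yeast mutant impaired in DNA damage repair was treated with test compounds, then its growth was measured against cultures receiving vehicle alone.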
# [15] = at 5.0 µM (retest, dose inferred, filed as 0.5)
# [16] = at 50.0 µM (retest, dose inferred, filed as 5.0)
smiles,measurement,setting,value
CC/C(=C(\c1ccccc1)c1ccc(OCC[N+](C)(C)C)cc1)c1ccccc1,growth inhibition,[1]; at 1.2 µM,0%
same,growth inhibition,[1]; at 3.7 µM,68%
same,growth inhibition,[1]; at 11.0 µM,99% (active)
same,growth inhibition,[1]; at 33.0 µM,99% (active)
same,growth inhibition,[1]; at 100.0 µM,99% (active)
same,growth inhibition,[2]; at 1.2 µM,-4%
same,growth inhibition,[2]; at 3.7 µM,12%
same,growth inhibition,[2]; at 11.0 µM,98% (active)
same,growth inhibition,[2]; at 33.0 µM,99% (active)
same,growth inhibition,[2]; at 100.0 µM,99% (active)
same,growth inhibition,[3]; at 1.2 µM,3%
same,growth inhibition,[3]; at 3.7 µM,18%
same,growth inhibition,[3]; at 11.0 µM,94% (active)
same,growth inhibition,[3]; at 33.0 µM,98% (active)
same,growth inhibition,[3]; at 100.0 µM,99% (active)
same,growth inhibition,[4]; at 1.2 µM,7%
same,growth inhibition,[4]; at 3.7 µM,85% (active)
same,growth inhibition,[4]; [15],70% (active)
same,growth inhibition,[4]; at 11.0 µM,97% (active)
same,growth inhibition,[4]; at 33.0 µM,98% (active)
same,growth inhibition,[4]; [16],70% (active)
same,growth inhibition,[4]; at 50.0 µM,90% (active)
same,growth inhibition,[4]; at 100.0 µM,99% (active)
same,growth inhibition,[5]; at 1.2 µM,-6%
same,growth inhibition,[5]; at 3.7 µM,33%
same,growth inhibition,[5]; [15],31%
same,growth inhibition,[5]; at 11.0 µM,99% (active)
same,growth inhibition,[5]; at 33.0 µM,99% (active)
same,growth inhibition,[5]; [16],31%
same,growth inhibition,[5]; at 50.0 µM,93% (active)
same,growth inhibition,[5]; at 100.0 µM,99% (active)
same,growth inhibition,[6]; at 1.2 µM,0%
same,growth inhibition,[6]; at 3.7 µM,88% (active)
same,growth inhibition,[6]; at 11.0 µM,99% (active)
same,growth inhibition,[6]; at 33.0 µM,99% (active)
same,growth inhibition,[6]; at 100.0 µM,99% (active)
same,growth inhibition,[7]; [15],74% (active)
same,growth inhibition,[7]; [16],74% (active)
same,growth inhibition,[7]; at 50.0 µM,91.3% (active)
same,growth inhibition,[8]; at 1.2 µM,-7%
same,growth inhibition,[8]; at 3.7 µM,10%
same,growth inhibition,[8]; at 11.0 µM,98% (active)
same,growth inhibition,[8]; at 33.0 µM,99% (active)
same,growth inhibition,[8]; at 100.0 µM,99% (active)
same,growth inhibition,[9]; [15],21%
same,growth inhibition,[9]; [16],21%
same,growth inhibition,[9]; at 50.0 µM,91% (active)
same,growth inhibition,[10]; at 1.2 µM,-3%
same,growth inhibition,[10]; at 3.7 µM,36%
same,growth inhibition,[10]; [15],22%
same,growth inhibition,[10]; at 11.0 µM,99% (active)
same,growth inhibition,[10]; at 33.0 µM,99% (active)
same,growth inhibition,[10]; [16],22%
same,growth inhibition,[10]; at 50.0 µM,91.5% (active)
same,growth inhibition,[10]; at 100.0 µM,99% (active)
same,growth inhibition,[11]; at 1.2 µM,-2%
same,growth inhibition,[11]; at 3.7 µM,55%
same,growth inhibition,[11]; at 11.0 µM,99% (active)
same,growth inhibition,[11]; at 33.0 µM,99% (active)
same,growth inhibition,[11]; at 100.0 µM,99% (active)
same,growth inhibition,[12]; at 1.2 µM,-7%
same,growth inhibition,[12]; at 3.7 µM,70% (active)
same,growth inhibition,[12]; at 11.0 µM,99% (active)
same,growth inhibition,[12]; at 33.0 µM,99% (active)
same,growth inhibition,[12]; at 100.0 µM,99% (active)
same,growth inhibition,[13]; [15],27%
same,growth inhibition,[13]; [16],27%
same,growth inhibition,[13]; at 50.0 µM,90.1% (active)
same,growth inhibition,[14]; at 1.2 µM,3%
same,growth inhibition,[14]; at 3.7 µM,86% (active)
same,growth inhibition,[14]; at 11.0 µM,99% (active)
same,growth inhibition,[14]; at 33.0 µM,99% (active)
same,growth inhibition,[14]; at 100.0 µM,99% (active)
